In the library only some 4.7% were active in any assay of this set; here they are far more common.
TROY signal inh: blocks TROY-dependent signaling in reporter cells. Q293 LMP1-TROYcd NF-kB luciferase reporter, 4 h. inhibition, % at 10 µM. 360,000 compounds, 0.98% hits. AID 1347056;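 active = compounds whose plate-normalised and pattern-corrected inhibition of the luciferase reporter signal at the single screening dose is 50% or more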
EBV LMP1 NFkB: reduces LMP1-driven NF-kappaB luciferase signal | LMP1-induced NF-kappaB luciferase reporter cells, luminescence | inhibition, % at 12.5 µM | 350,000 compounds, 0.69% hits | AID 504558; in the data active = inhibition above about 41%;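 note: 0% = neutral control wells and 100% = reference inhibitor control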
HSP90 inh: blocks HSP90-mediated luciferase refolding in reticulocyte lysate. Rabbit reticulocyte lysate, luciferase refolding luminescence, 3 h. inhibition, % at 5.6 µM. 290,000 compounds, 0.91% hits;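 active = inhibition above the screen-wide mean plus 3 SD, computed separately per campaign, cut at about 16% in these data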;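 note: 0% = DMSO wells and 100% = 60 µM geldanamycin wells; inhibitors lower the luminescence because luciferase stays unfolded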
HSF-1 act: increases HSF-1 driven luciferase reporter signal; NIH3T3-HGL HSF-1 luciferase reporter, MG132, 8 h; 100% = twice DMSO control signal; activation, % at 9 µM; 300,000 compounds, 1.7% hits; AID 504408;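 active = mean replicate activation of at least 50% with a set share of replicates each reaching 50%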;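 note: 0% = median of the neutral control wells and 100% = twice that signal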
TWEAK Fn14 block: inhibitors of TWEAK-Fn14 interaction signaling; TWEAK-stimulated Fn14 reporter cells, luciferase luminescence, 8 h; 360,000 compounds, 2% hits; inhibition, % at 10 µM; AID 1159606; in the data active = inhibition above about 50%
HSF1 inhib: HSF1 inhibition | NIH3T3-HGL HSE-luciferase, MG132-induced, luminescence 8 h; stronger effect = lower value | activity change, negative = inhibition, % at 7.5 µM (by protocol) | 300,000 compounds, 0.77% hits | AID 2098;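 active = more than half of replicate wells show activity change below -50%, luminescence cut by over half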;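 note: luciferase reports HSF-1 transcriptional activity via heat shock element; 0% = median of DMSO wells and -100% = zero luminescence signal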
Numbers without * were called inactive; . = not tested or not shown; ! = repeats disagree.

SMILES	TROY signal inh	EBV LMP1 NFkB	HSP90 inh	HSF-1 act	TWEAK Fn14 block	HSF1 inhib
CCCC(=O)N1CCN(c2ccc(NC(=O)c3cccs3)cc2)CC1	-25	-3	-6	53*	-30	30
Brc1ccc(COc2cccc3cccnc23)cc1	-64	.	.	65*	-29	40
CCOC(=O)CCSc1nc(C)c2cc(C)c(C)cc2n1	.	3	1	4	82*	5
Cc1c(NC(=O)c2cccc(NC(=O)COc3cccc(Br)c3)c2)c(=O)n(-c2ccccc2)n1C	8	13	.	.	9	.
CC(=O)N1CCC(O)(c2cccc(C(F)(F)F)c2)CC1	-19	-1	-1	-6	25	-7
NCCCCCc1nnc(SC/C=C/c2ccccc2)o1	1	0	-1	97*	-7	57
C[C@H](CO)N1C[C@H](C)[C@@H](CN(C)Cc2ccc3c(c2)OCCN3C)OCc2cnnn2CCCC1=O	-4	-4	.	.	23	.
Cc1ccc(Sc2ncnc3onc(C)c23)c(C)c1	14	21	0	.	37	.
O=C(CSc1c2c(nc3cc(Cl)ccc13)CCCC2)NCCCN1CCOCC1	30	2	0	189*	4	141
O=C(Nc1cccnc1)C1Cc2c(-c3cccc(F)c3)ccnc2O1 (stereo not given)	9	.	.	.	-3	.
COc1ccc(OCCNc2cc(Cl)ccc2[N+](=O)[O-])cc1	-18	-9	3	-5	-9	1
O=C(N[C@@H](Cc1ccccc1)C(=O)CCl)OCc1ccccc1	0	56*	.	.	48	.
O=C(CCc1ccc(O)cc1)NN=Cc1ccc2c(c1)OCO2	-24	-15	.	.	-30	.
CN=Cc1nc(-c2ccccc2)oc1O	-50	-1	4	19	-1	19
O=C1c2ccccc2C(=O)N1CCOc1ccccc1Br	-42	-18	-1	99*	-54	44
O=C(NC(Cc1c[nH]c2ccccc12)C(=O)N1CCOCC1)c1cccs1 (stereo not given)	-11	-1	-1	-2	24	-3
COc1ccc(/C=C(\NC(=O)c2ccccc2)C(=O)N/N=C/c2sccc2C)cc1	-15	-2	5	97*	0	57
CCC1(c2ccc(F)cc2)NC(=O)N(CC(=O)N2CCN(S(=O)(=O)c3ccc(C)cc3C)CC2)C1=O (stereo not given)	12	-1	.	.	17	.
CCCS(=O)(=O)NC(=O)C1(C)CCCN(C(=O)C2(c3ccc(Cl)cc3)CCCC2)C1 (stereo not given)	5	.	.	.	14	.
O=c1c2ccccc2c(C=Nc2ccc(O)cc2)c(O)n1Cc1ccccc1	-40	-17	-4	79*	-36	55
O=C(Nc1ccc2nsnc2c1)N1CCCCC1	-36	-6	2	0	-23	-2
CCOC(=O)C1=C[C@@H](C(C)(C)C)N(S(=O)(=O)c2ccc(C)cc2)[C@H]1c1ccc(C)cc1	19	.	.	.	9	.
CCOc1cc(C(=O)O/N=C(\N)c2ccccn2)cc(OCC)c1OCC	24	-14	0	-8	-31	7
CCNC(=O)N(CC)C[C@H]1N[C@@](Cc2ccccc2)(C(=O)OC)[C@H]2C(=O)N(Cc3ccccc3)C(=O)[C@@H]12	-10	-2	.	.	21	.
COc1ccc(OC)c(C(O)c2ncc(-c3cccc4ccccc34)[nH]2)c1 (stereo not given)	-4	.	.	.	7	.
O=C(NN=Cc1c(O)ccc2ccccc12)c1ccncc1	4	62*	.	.	-19	.
CN1CCN(C(=O)/C(=C/c2cccnc2)NC(=O)c2cccc(Br)c2)CC1	-17	1	6	72*	-3	42
COC(=O)c1ccc(COc2ccc(C)c(C)c2)o1	-52	-18	17*	45	-31	22
